Conditions in all cases: mRNA level, 48 h; actives raise or lower the signal
Read-out in experiment [1]: Cytochrome P450 7A1 (Homo sapiens) (UniProt P22680)
In words: LTEA_HepaRG_CYP7A1: Life Technologies and Expression Analysis (LTEA) Assay for Cytochrome P450 7A1 (CYP7A1) using HepaRG (AID 2283496). The gist of the method: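 HepaRG cells plated 48 h, then switched to serum-free induction medium and exposed in duplicate for 48 h to 8-point half-log series from 100 uM in 0.5% DMSO. CYP7A1 mRNA by qRT-PCR (TaqMan), normalized to ACTB/GAPDH/POLR2A; bidirectional fit versus DMSO.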

Read-out in experiment [2]: Glutathione S-Transferase (GSTA2), GSTA2 (gene 2939)
In words: LTEA_HepaRG_GSTA2: Life Technologies and Expression Analysis (LTEA) Assay for Glutathione S-Transferase (GSTA2) using HepaRG (AID 2283497). The gist of the method: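 HepaRG, 48 h dosing, 8-pt half-log CRC from 100 uM, 0.5% DMSO vehicle, n=2; RNA → Fluidigm TaqMan qRT-PCR; GSTA2 vs ACTB/GAPDH/POLR2A; gain/loss fit vs DMSO.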

Read-out in experiment [3]: Glutamate-cysteine ligase catalytic (GCLC), GCLC (gene 2729)
In words: LTEA_HepaRG_GCLC: Life Technologies and Expression Analysis (LTEA) Assay for Glutamate-cysteine ligase catalytic (GCLC) using HepaRG (AID 2283498). An outline of the steps:
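Read-out is GCLC transcript level by Fluidigm-based TaqMan qRT-PCR, normalized to three housekeeping genes and fitted in both directions relative to 0.5% DMSO. Human HepaRG cells received chemicals for 48 h, up to 100 uM.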

Read-out in experiment [4]: growth arrest and DNA damage 45 (GADD45G), GADD45G (gene 10912)
In words: LTEA_HepaRG_GADD45G: Life Technologies and Expression Analysis (LTEA) Assay for growth arrest and DNA damage 45 (GADD45G) using HepaRG (AID 2283499). The gist of the method:
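Gain or loss of GADD45G mRNA, quantified by TaqMan qRT-PCR against three housekeeping genes, is fitted in both directions relative to 0.5% DMSO. Human HepaRG cultures receive test chemical for 48 h at up to 100 uM.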

Read-out in experiment [5]: Glutamate-cysteine ligase regulatory (GCLM), GCLM (gene 2730)
The experiment can be described thus: LTEA_HepaRG_GCLM: Life Technologies and Expression Analysis (LTEA) Assay for Glutamate-cysteine ligase regulatory (GCLM) using HepaRG (AID 2283500). The gist of the method: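 Differentiated HepaRG cells exposed 48 h in serum-free induction medium to eight half-log concentrations up to 100 uM (0.5% DMSO). GCLM mRNA by TaqMan qRT-PCR, normalized to ACTB, GAPDH and POLR2A; bidirectional fit versus DMSO.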

Read-out in experiment [6]: Glutathione S-transferase M3 (GSTM3), GSTM3 (gene 2947)
The experiment can be described thus: LTEA_HepaRG_GSTM3: Life Technologies and Expression Analysis (LTEA) Assay for Glutathione S-transferase M3 (GSTM3) using HepaRG (AID 2283501). The gist of the method:
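HepaRG, plated 48 h, then serum-free induction medium; test chemical 48 h, duplicate; 100 uM top, half-log x8, 0.5% DMSO. Read-out: GSTM3 mRNA (TaqMan qRT-PCR, Fluidigm array). Bidirectional fit vs DMSO.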

Read-out in experiment [7]: Hypoxia-inducible factor 1-alpha (Homo sapiens) (UniProt Q16665)
In words: LTEA_HepaRG_HIF1A: Life Technologies and Expression Analysis (LTEA) Assay for Hypoxia-inducible factor 1 (HIF1A) Trancription factor using HepaRG (AID 2283503). The gist of the method: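 Differentiated HepaRG cells in serum-free induction medium exposed 48 h, in duplicate, to 8-point half-log series from 100 uM in 0.5% DMSO. HIF1A mRNA measured by TaqMan qRT-PCR, normalized to ACTB/GAPDH/POLR2A, fitted bidirectionally versus DMSO.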

Read-out in experiment [8]: 3-Hydroxy-3-Methylglutaryl-CoA Synthase 2 (HMGCS2), HMGCS2 (gene 3158)
In words: LTEA_HepaRG_HMGCS2: Life Technologies and Expression Analysis (LTEA) Assay for 3-Hydroxy-3-Methylglutaryl-CoA Synthase 2 (HMGCS2) using HepaRG (AID 2283504). The gist of the method:
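HepaRG, plated 48 h then switched to serum-free induction media; cmpd 8-pt, max 100 uM, 1/2-log, 0.5% DMSO, n=2, 48 h. HMGCS2 mRNA by Fluidigm TaqMan qRT-PCR, ACTB/GAPDH/POLR2A norm; bidirectional fit vs DMSO.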

Read-out in another experiment: HGF (gene 3082)
The experiment can be described thus: LTEA_HepaRG_HGF: Life Technologies and Expression Analysis (LTEA) Assay for Hepatocyte Growth Facto (HGF) using HepaRG (AID 2283505). An outline of the steps:
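Read-out is HGF transcript level by qRT-PCR, normalized to three housekeeping genes, fitted bidirectionally against 0.5% DMSO vehicle. Human HepaRG cells received test chemicals for 48 h at up to 100 uM.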

Calls of active or inactive are those of the source. Rule for the calls: active = hit-call score of the fitted dose curve at least 0.9, where 1 is the maximum; inactive = score below 0.9.

Sequence of Hypoxia-inducible factor 1-alpha (Homo sapiens) (Q16665 whole entry, looked up): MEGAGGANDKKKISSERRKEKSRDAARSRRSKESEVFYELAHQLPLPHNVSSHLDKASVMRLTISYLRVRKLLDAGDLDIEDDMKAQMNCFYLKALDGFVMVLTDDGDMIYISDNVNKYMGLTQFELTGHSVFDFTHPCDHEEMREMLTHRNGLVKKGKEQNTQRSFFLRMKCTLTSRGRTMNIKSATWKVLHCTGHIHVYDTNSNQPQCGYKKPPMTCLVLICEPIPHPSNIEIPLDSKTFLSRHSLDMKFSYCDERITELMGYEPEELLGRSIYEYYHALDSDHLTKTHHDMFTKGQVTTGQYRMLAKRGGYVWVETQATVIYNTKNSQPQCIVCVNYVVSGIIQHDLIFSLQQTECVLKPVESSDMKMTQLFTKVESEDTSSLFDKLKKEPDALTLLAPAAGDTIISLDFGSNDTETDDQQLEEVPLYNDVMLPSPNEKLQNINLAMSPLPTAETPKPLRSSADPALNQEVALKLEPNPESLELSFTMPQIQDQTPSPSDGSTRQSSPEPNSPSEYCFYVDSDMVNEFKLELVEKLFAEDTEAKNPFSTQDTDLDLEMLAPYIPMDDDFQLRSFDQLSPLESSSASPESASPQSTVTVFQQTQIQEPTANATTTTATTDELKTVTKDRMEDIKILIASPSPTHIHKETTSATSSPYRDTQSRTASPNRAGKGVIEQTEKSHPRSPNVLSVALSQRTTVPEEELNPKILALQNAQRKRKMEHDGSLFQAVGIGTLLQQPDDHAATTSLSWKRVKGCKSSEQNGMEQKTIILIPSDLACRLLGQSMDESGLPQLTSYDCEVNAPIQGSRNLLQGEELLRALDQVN

For `CCCCC(O)(Cn1cncn1)c1ccc(Cl)cc1Cl` (stereo not given), the half-maximal activity concentration (AC50) – broadly, the concentration giving half of the maximal activity seen – in [1] was 89 µM (active); in [2] it was 73.2 µM (active); in [4], 15.8 µM (active); in [6], 82.6 µM (active); in experiment [7], 80.6 µM (active); in experiment [8], 77.9 µM (active). Also, the half-maximal activity concentration (AC50) with HGF (gene 3082) was 75.3 µM (active). Besides, the compound was called inactive in experiment [3] and in [5].
For `CSC(=O)c1c(C(F)F)nc(C(F)(F)F)c(C(=O)SC)c1CC(C)C`, the result in experiment [1], in [3], in experiment [5], in experiment [6] and in experiment [7] was inactive. Moreover, the AC50 in experiment [2] was 88.2 µM (active); in experiment [4] it was 65.3 µM (active); in [8], 85.8 µM (active).
On to `CC(C)(C)C(=O)C(Oc1ccc(Cl)cc1)n1cncn1` (stereo not given), for which the outcome in experiment [1], in experiment [3], in experiment [4], in [5], in experiment [6] and in [7] was inactive. Further, the compound was called inactive in experiment [8].
Regarding `COC(=O)c1c(C(F)F)nc(C(F)(F)F)c(C2=NCCS2)c1CC(C)C`, the outcome in experiment [1], in [2], in [3], in [4], in experiment [5] and in experiment [6] was inactive. Also, the compound was called inactive in [7] and in experiment [8].
On to `COP(=S)(OC)Oc1ccc([N+](=O)[O-])c(C)c1`, for which the compound was called inactive in [1], in experiment [2], in [3], in [4], in experiment [5] and in experiment [6]. Further, the call (in [7]; in experiment [8]; in the experiment with HGF (gene 3082)) was inactive.
For `CCCCOCN(C(=O)CCl)c1c(CC)cccc1CC`, the outcome in [1], in experiment [2], in experiment [3], in experiment [4], in experiment [5] and in experiment [6] was inactive. In addition, the call (in experiment [7]; in [8]; with HGF (gene 3082)) was inactive.
Consider `CS(=O)(=O)c1ccc(C(=O)C2C(=O)CCCC2=O)c([N+](=O)[O-])c1`, for which the result in experiment [1], in [2], in experiment [3], in [4], in experiment [5] and in [6] was inactive. Besides, the compound was classed as inactive (in experiment [7]; in [8]; in the experiment with HGF (gene 3082)).
Take `N#Cc1c(Cl)cccc1Cl`: the compound was called inactive in experiment [1], in experiment [2], in experiment [3], in [4], in experiment [5] and in [6]. Moreover, the call (in experiment [7]; in experiment [8]; with HGF (gene 3082)) was inactive.
As for `CC1(C)C(C=C(Cl)Cl)C1C(=O)OC(C#N)c1cccc(Oc2ccccc2)c1` (stereo not given), the AC50 in experiment [1] was 13.9 µM (active). Also, the call in experiment [2], in experiment [3], in experiment [4], in experiment [5], in experiment [6] and in experiment [7] was inactive. In addition, the compound was called inactive in experiment [8].
With `Clc1cccc(C(Cl)(Cl)Cl)n1`, the call in experiment [1], in [2], in [3], in experiment [4], in [5] and in experiment [6] was inactive. In addition, the compound was called inactive (in [7]; in experiment [8]; with HGF (gene 3082)).
On to `CCOP(=S)(OCC)Oc1nc(Cl)n(C(C)C)n1`, for which the figures for the AC50 in experiment [1] and in experiment [8] were 2.01 µM (active) and 17.2 µM (active), respectively. In addition, the outcome in experiment [2], in [3], in experiment [4], in experiment [5], in experiment [6] and in experiment [7] was inactive. The compound was classed as inactive in the experiment with HGF (gene 3082).
For `COc1ccc(-c2ccccc2)cc1NNC(=O)OC(C)C`, the result in [1], in [2], in experiment [3], in [4], in experiment [5] and in experiment [6] was inactive. The call (in experiment [7]; in experiment [8]; in the experiment with HGF (gene 3082)) was inactive.
Take `COc1cc(OC)nc(NC(=O)NS(=O)(=O)c2ncccc2OCC(F)(F)F)n1`: the outcome in [1], in experiment [2], in [3], in experiment [5], in [6] and in experiment [7] was inactive. Besides, the call (in experiment [8]; in the experiment with HGF (gene 3082)) was inactive. Besides, the AC50 in [4] was 0.19 µM (active).
Consider `O=C(O)c1c(Cl)ccc2cc(Cl)cnc12`, for which the result in [1], in [2], in [3], in experiment [4], in [5] and in experiment [6] was inactive. The compound was classed as inactive in experiment [7] and in experiment [8].

The record behind these values is PubChem BioAssay (EPA / NIEHS).
